Data from PubChem BioAssay (NCATS).
Records with an inconclusive call do not appear. Entries that show only a call come without a potency. Activity calls are given as the source filed them. Unless noted, calls come from the whole dose curve; as a rule, active = well fitted curve in the direction sought with a large enough effect; inconclusive = small, poorly fitted or top-dose-only effect, or another doubt; inactive = no such curve, though single readings can be large; an effect the other way counts as inactive or inconclusive. Residues, ends and D or L forms follow the SMILES beside them.

Columns and labels:
[1] = molecular target: Cytochrome P450 1A2 (Homo sapiens) (UniProt P05177); assay: p450-cyp1a2 (AID 410; calls by dose curve; note: potency is the fitted concentration of half-maximal effect)
Method in brief: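 20nM CYP1A2 with 100uM Luciferin-ME (at Km) in 100mM KPO4; compound preincubated 10 min, NADPH regeneration added, 60 min at room temperature. Luciferin quantified by luminescence after detection reagent; normalized to 57 uM furafylline.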

[2] = molecular target: Glucocorticoid receptor (Homo sapiens) (UniProt P04150); assay: GR-GFP Redistribution (AID 450;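 active = compounds whose dose series gives a full or clear partial fitted curve of increased nuclear translocation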; note: potency is the fitted concentration of half-maximal effect); details: U2OS GR-GFP nuclear translocation, laser cytometry, 2 h
[3] = molecular target: Glucocorticoid receptor (Homo sapiens) (UniProt P04150); assay: GR-EFC Redistribution (AID 451; calls by dose curve; note: potency is the fitted concentration of half-maximal effect); details: CHO-K1 GR-EFC translocation, beta-gal luminescence, 2 h
Method in brief: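 CHO-K1 cells stably expressing nuclear-localized β-gal enzyme acceptor and GR fused C-terminally to the enzyme donor fragment; ligand-driven nuclear translocation restores β-gal by complementation. Compounds titrated up to 46 uM final, 2 h at 37 °C; luminescence read.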

[4] = molecular target: Mitogen-activated protein kinase 10 (Mus musculus) (UniProt Q61831); assay: JNK3 AlphaScreen Assay (AID 530; active = well fitted curve in either direction with a large enough effect, not every such curve was filed as active;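 note: kinase came from lysate of stimulated human HepG2 cells; signal reports phosphorylation of biotinylated GST-cJun 1-79 at Ser73 with 10 µM ATP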)
Method in brief: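 Inhibitors reduce antibody binding to phosphorylated biotin-cJun, lowering AlphaScreen luminescence. Lysates from HepG2 cells pre-activated by IL-1beta plus TNF-alpha supplied JNK3; compounds were titrated.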

[5] = molecular target: 3',5'-cyclic-AMP phosphodiesterase 4B (Homo sapiens) (UniProt Q07343); assay: qHTS Assay for Inhibitors of PDE-IV (AID 607; active = well fitted activation curve with a large enough effect in the main read-out, with a control signal flat, not every such curve was filed as active)
Method in brief: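 Cell-based read-out of cAMP via a modified cyclic nucleotide-gated channel and membrane potential dye (535/590 nm) in HEK293 cells expressing PDE4 endogenously. Compounds tested up to 22.9 uM final; 100 uM RO 20-1724 reference.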

[6] = qHTS Assay for Lipid Storage Modulators (AID 1519; calls by dose curve); details: Drosophila S3 cells, BODIPY lipid droplet/cell ratio, laser cytometry, cells loaded with oleic acid; for activity change, negative = inhibition: at 57.5 µM (top of the series)
Method in brief: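 Cells seeded at 5,000 per well were treated with compounds over a concentration series and loaded with oleic acid (400 uM, as added). Lipid droplet fluorescence (488 nm excitation, 500-530 nm channel) was read by laser-scanning cytometry and normalized to 20 uM Triacsin C.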

[7] = molecular target: DNA dC->dU-editing enzyme APOBEC-3G (Homo sapiens) (UniProt Q9HC16); assay: qHTS for inhibitors of Vif-A3G interactions: Validation (AID 588379)
Method in brief: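 HeLa cells stably expressing Vif and A3G-eYFP, 700 cells/well, incubated overnight at 37 deg C, then exposed to compound overnight at 37 deg C. Inhibition of Vif-mediated degradation read as increased yellow fluorescence (Ex 488/Em 500-530) by laser-scanning cytometry.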

[8] = system: Zika virus NS2B-NS3 protease; assay: Primary screen GU AMC qHTS for Zika virus inhibitors (AID 1347154); note: nearly all actives have a fitted effect of over 70% in size; note: potency is the fitted concentration of half-maximal effect
Method in brief: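 Unlinked Zika NS2B hydrophilic domain/NS3 protease domain noncovalent complex (25 nM final) in 10 mM Tris-HCl pH 8.0, 0.01% Tween 20, with AMC peptide substrate. Fluorescence (ex 340, em 450 nm) change over 15 min, room temperature; percent inhibition fitted to 4-parameter Hill equation.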

[9] = Primary qHTS for small molecule stabilizers of the endoplasmic reticulum resident proteome: Secreted ER Calcium Modulated Protein (SERCaMP) assay (AID 1508630)
Method in brief: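 GLuc-SERCaMP-expressing SH-SY5Y cells, pretreated 16 h with compound, are challenged with thapsigargin to empty ER calcium stores; after 4 h, coelenterazine is added directly to the medium and luminescence is imaged.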

[10] = molecular target: Ubiquitin carboxyl-terminal hydrolase 1 (Homo sapiens) (UniProt O94782); assay: Inhibitors of USP1/UAF1: Pilot qHTS (AID 504865);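 note: rhodamine fluorescence freed from ubiquitin-rhodamine substrate followed over time; top concentration of the series differs between compounds; nearly all actives have a fitted effect of over 35% in size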
Method in brief: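 Enzyme-free wells gave the negative control, while test wells held 1nM USP1/UAF1 preincubated with compound for 15 min at room temperature. Ub-Rho at 150nM final started the reaction, and fluorescence at 480/540 nm was recorded kinetically.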

[11] = measured here: cell count channel max response
[12] = measured here: lipid channel max response

Glucocorticoid receptor (Homo sapiens), sequence (P04150 whole entry, looked up, the tested form may be a part): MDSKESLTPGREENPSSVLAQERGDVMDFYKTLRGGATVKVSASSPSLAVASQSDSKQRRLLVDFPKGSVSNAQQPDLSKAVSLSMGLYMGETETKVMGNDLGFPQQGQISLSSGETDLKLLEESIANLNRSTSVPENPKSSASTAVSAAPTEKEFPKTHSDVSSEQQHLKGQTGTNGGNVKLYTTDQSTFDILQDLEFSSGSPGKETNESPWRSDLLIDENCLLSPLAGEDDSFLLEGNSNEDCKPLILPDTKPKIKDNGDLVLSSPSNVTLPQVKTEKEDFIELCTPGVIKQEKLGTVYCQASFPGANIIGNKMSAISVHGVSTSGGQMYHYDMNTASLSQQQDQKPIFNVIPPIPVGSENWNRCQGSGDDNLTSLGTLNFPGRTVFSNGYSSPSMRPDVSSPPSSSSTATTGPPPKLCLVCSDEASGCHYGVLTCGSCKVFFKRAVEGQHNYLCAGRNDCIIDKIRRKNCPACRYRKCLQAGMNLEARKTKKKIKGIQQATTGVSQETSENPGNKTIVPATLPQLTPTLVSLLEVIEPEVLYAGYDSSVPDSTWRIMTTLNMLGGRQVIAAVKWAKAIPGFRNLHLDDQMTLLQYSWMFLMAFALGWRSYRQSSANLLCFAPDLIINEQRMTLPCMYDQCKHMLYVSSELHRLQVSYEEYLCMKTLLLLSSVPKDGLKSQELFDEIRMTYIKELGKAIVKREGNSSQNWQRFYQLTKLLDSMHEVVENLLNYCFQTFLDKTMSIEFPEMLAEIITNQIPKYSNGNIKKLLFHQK
Ubiquitin carboxyl-terminal hydrolase 1 (Homo sapiens), sequence (O94782 whole entry, looked up): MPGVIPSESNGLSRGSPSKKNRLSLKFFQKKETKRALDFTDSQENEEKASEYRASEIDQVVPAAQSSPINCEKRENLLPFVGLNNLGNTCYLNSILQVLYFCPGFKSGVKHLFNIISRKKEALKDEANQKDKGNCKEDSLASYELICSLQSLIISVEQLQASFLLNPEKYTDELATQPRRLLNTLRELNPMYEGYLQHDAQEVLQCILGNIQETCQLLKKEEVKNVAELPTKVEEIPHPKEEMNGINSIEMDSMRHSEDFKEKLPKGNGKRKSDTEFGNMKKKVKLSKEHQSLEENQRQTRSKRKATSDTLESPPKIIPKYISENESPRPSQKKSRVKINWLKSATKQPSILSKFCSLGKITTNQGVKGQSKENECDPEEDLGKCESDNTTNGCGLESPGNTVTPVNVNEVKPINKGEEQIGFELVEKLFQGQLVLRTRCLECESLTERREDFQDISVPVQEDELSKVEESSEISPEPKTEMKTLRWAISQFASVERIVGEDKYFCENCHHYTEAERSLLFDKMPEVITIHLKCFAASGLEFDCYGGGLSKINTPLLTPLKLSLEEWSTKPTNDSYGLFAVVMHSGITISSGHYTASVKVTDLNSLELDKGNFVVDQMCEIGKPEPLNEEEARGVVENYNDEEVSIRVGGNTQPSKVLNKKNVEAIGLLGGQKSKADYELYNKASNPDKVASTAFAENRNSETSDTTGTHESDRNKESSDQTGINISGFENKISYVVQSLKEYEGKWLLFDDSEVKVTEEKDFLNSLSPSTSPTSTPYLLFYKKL
DNA dC->dU-editing enzyme APOBEC-3G (Homo sapiens), sequence (Q9HC16 whole entry, looked up): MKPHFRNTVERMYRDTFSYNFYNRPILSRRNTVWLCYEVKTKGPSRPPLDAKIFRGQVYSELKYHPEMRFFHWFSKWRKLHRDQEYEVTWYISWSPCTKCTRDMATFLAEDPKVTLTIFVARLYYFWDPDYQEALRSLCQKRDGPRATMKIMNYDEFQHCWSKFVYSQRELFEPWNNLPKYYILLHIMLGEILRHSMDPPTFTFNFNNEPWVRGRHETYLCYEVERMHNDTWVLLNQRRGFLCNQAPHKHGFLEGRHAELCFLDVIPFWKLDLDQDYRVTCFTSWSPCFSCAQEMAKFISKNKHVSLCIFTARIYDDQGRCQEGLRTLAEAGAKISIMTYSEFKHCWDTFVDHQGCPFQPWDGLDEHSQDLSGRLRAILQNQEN
3',5'-cyclic-AMP phosphodiesterase 4B (Homo sapiens), sequence (Q07343 whole entry, looked up): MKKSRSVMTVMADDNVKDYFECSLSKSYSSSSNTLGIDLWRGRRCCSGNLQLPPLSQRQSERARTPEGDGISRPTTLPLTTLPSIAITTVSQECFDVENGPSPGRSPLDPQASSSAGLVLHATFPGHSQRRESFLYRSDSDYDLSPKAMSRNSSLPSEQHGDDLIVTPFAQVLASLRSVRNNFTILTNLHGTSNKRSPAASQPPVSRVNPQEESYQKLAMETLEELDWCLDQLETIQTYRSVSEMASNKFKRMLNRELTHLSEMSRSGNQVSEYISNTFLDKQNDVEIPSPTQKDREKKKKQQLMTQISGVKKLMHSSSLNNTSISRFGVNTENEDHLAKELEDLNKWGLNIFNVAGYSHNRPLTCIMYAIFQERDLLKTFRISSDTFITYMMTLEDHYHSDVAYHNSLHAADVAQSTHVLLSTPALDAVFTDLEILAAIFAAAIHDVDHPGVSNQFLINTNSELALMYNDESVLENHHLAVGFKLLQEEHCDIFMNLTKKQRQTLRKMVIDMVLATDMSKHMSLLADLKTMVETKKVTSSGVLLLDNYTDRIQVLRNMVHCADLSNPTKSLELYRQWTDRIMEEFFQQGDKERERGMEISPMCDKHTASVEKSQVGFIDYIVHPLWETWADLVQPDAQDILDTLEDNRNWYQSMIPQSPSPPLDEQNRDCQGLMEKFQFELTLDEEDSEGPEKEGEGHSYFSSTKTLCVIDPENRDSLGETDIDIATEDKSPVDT
Cytochrome P450 1A2 (Homo sapiens), sequence (P05177 whole entry, looked up): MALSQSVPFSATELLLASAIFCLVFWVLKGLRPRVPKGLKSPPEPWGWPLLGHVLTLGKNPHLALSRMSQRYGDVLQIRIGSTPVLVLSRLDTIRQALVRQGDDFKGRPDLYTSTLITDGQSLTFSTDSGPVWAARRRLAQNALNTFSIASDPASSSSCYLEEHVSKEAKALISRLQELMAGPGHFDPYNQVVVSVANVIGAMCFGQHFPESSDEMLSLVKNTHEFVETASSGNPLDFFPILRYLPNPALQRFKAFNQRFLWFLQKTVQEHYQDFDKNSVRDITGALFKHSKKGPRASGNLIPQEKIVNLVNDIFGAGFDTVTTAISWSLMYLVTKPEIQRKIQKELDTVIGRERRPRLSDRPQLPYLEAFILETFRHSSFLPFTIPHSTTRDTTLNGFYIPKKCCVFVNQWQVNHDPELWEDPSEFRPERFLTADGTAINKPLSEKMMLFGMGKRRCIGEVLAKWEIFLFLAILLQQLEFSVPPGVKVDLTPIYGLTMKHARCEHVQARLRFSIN

O=C(O)Cc1cc2ccccc2nc1C(=O)O
Potency [1]: inactive
Potency [2]: > 46 µM (inactive)
Potency [3]: > 46 µM (inactive)
Potency [4]: inactive
Potency [5]: inactive
activity change, negative = inhibition [6]: -1.15% (inactive)
max response [6, 11]: 1.68%
max response [6, 12]: 0.785%
Potency [7]: inactive
Potency [8]: inactive
Potency [9]: inactive

CC(=O)NCC(=O)N[C@H](CCC(=O)O)C(=O)O (HELM PEPTIDE1{[ac].G.[dE]}$$$$V2.0)
Potency [2]: > 46 µM (inactive)
Potency [3]: > 46 µM (inactive)
Potency [4]: inactive
activity change, negative = inhibition [6]: 3.36% (inactive)
max response [6, 11]: 6.18%
max response [6, 12]: 9.84%
Potency [10]: inactive
Potency [7]: inactive
Potency [8]: inactive
Potency [9]: inactive

NCCCNCCCCN(CCCN)/[N+]([O-])=N/O
Potency [2]: > 46 µM (inactive)
Potency [3]: > 46 µM (inactive)
Potency [4]: inactive
Potency [5]: inactive
activity change, negative = inhibition [6]: -0.752% (inactive)
max response [6, 11]: -8.77%
max response [6, 12]: -8.94%
Potency [10]: inactive
Potency [7]: inactive
Potency [8]: inactive
Potency [9]: inactive

Cc1cc([C@](C)(N)C(=O)O)ccc1P(=O)(O)O
Potency [2]: > 46 µM (inactive)
Potency [3]: > 46 µM (inactive)
Potency [4]: inactive
Potency [5]: inactive
activity change, negative = inhibition [6]: -5.09% (inactive)
max response [6, 11]: 16.7%
max response [6, 12]: 13.5%
Potency [10]: inactive
Potency [7]: inactive
Potency [8]: inactive
Potency [9]: inactive

CCCn1c(=O)c2[nH]c(-c3ccc(OCC(=O)Nc4ccc(C(C)=O)cc4)cc3)nc2n(CCC)c1=O
Potency [2]: > 46 µM (inactive)
Potency [3]: > 46 µM (inactive)
Potency [4]: inactive
activity change, negative = inhibition [6]: 5.04% (inactive)
max response [6, 11]: 6.38%
max response [6, 12]: 10.1%
Potency [10]: inactive
Potency [7]: inactive
Potency [8]: inactive
Potency [9]: inactive

Cc1ncc2c(c1O)COP(=O)(O)OC2
Potency [2]: > 46 µM (inactive)
Potency [3]: > 46 µM (inactive)
Potency [4]: inactive
activity change, negative = inhibition [6]: 0.354% (inactive)
max response [6, 11]: -3.73%
max response [6, 12]: -4.32%
Potency [10]: inactive
Potency [7]: inactive
Potency [8]: inactive
Potency [9]: inactive

NC1(C(=O)O)CCC1
Potency [2]: > 46 µM (inactive)
Potency [3]: > 46 µM (inactive)
Potency [4]: inactive
activity change, negative = inhibition [6]: 3.54% (inactive)
max response [6, 11]: -18.5%
max response [6, 12]: -13.7%
Potency [10]: inactive
Potency [7]: inactive
Potency [8]: inactive
Potency [9]: inactive

CC(C)SC(=N)N
Potency [1]: inactive
Potency [2]: > 46 µM (inactive)
Potency [3]: > 46 µM (inactive)
Potency [4]: inactive
Potency [5]: inactive
activity change, negative = inhibition [6]: -0.874% (inactive)
max response [6, 11]: 1.11%
max response [6, 12]: -3.81%
Potency [7]: inactive
Potency [8]: inactive
Potency [9]: inactive

N[C@@H](CSS(=O)(=O)O)C(=O)O
Potency [1]: 39.8 µM (active)
Potency [2]: > 46 µM (inactive)
Potency [3]: > 46 µM (inactive)
Potency [5]: inactive
activity change, negative = inhibition [6]: 3.51% (inactive)
max response [6, 11]: 2.48%
max response [6, 12]: 7.41%
Potency [7]: inactive
Potency [8]: inactive
Potency [9]: inactive

CC[C@@](N)(C(=O)O)c1ccc(C(=O)O)cc1
Potency [2]: > 46 µM (inactive)
Potency [3]: > 46 µM (inactive)
Potency [4]: inactive
Potency [5]: inactive
activity change, negative = inhibition [6]: 2.13% (inactive)
max response [6, 11]: -11.5%
max response [6, 12]: -11.5%
Potency [10]: inactive
Potency [7]: inactive
Potency [8]: inactive
Potency [9]: inactive

NC1(C(=O)O)C[C@H](C(=O)O)[C@H](C(=O)O)C1 (some centres undefined)
Potency [1]: inactive
Potency [2]: > 46 µM (inactive)
Potency [3]: > 46 µM (inactive)
Potency [4]: inactive
Potency [5]: inactive
activity change, negative = inhibition [6]: 1.98% (inactive)
max response [6, 11]: 12.8%
max response [6, 12]: 14.8%
Potency [7]: inactive
Potency [8]: inactive
Potency [9]: inactive

N[C@](CC1c2ccccc2Oc2ccccc21)(C(=O)O)[C@@H]1C[C@@H]1C(=O)O
Potency [2]: > 46 µM (inactive)
Potency [3]: > 46 µM (inactive)
Potency [4]: inactive
Potency [5]: inactive
activity change, negative = inhibition [6]: 5.89% (inactive)
max response [6, 11]: 12.4%
max response [6, 12]: 20%
Potency [10]: inactive
Potency [7]: inactive
Potency [8]: inactive
Potency [9]: inactive

N[C@H](C(=O)O)c1cccc(O)c1
Potency [2]: > 46 µM (inactive)
Potency [3]: > 46 µM (inactive)
Potency [4]: inactive
activity change, negative = inhibition [6]: 7.87% (inactive)
max response [6, 11]: 12.7%
max response [6, 12]: 24.7%
Potency [10]: inactive
Potency [7]: inactive
Potency [8]: inactive
Potency [9]: inactive

CCCCCCCCCC(=O)O[C@H](CC(=O)O)C[N+](C)(C)C
Potency [2]: > 46 µM (inactive)
Potency [3]: > 46 µM (inactive)
Potency [4]: inactive
activity change, negative = inhibition [6]: 3.92% (inactive)
max response [6, 11]: -0.114%
max response [6, 12]: -1.87%
Potency [10]: inactive
Potency [7]: inactive
Potency [8]: inactive
Potency [9]: inactive

c1ncc(CC2CCNCC2)[nH]1
Potency [2]: > 46 µM (inactive)
Potency [3]: > 46 µM (inactive)
Potency [4]: inactive
Potency [5]: inactive
activity change, negative = inhibition [6]: 0.0288% (inactive)
max response [6, 11]: -18.2%
max response [6, 12]: -15.8%
Potency [10]: inactive
Potency [7]: inactive
Potency [8]: inactive
Potency [9]: inactive

COc1ccc2c(c1)CCC1[C@@H]2CCC2(C)[C@@H](NCCCCCCN3C(=O)C=CC3=O)CC[C@@H]12 (some centres undefined)
Potency [1]: inactive
Potency [2]: > 46 µM (inactive)
Potency [3]: > 46 µM (inactive)
Potency [4]: inactive
Potency [5]: inactive
activity change, negative = inhibition [6]: -5.78% (inactive)
max response [6, 11]: 16.2%
max response [6, 12]: 8.52%
Potency [7]: inactive
Potency [8]: inactive
Potency [9]: inactive

O=C(O)c1c2ccccc2cc2ccccc12
Potency [1]: 0.2 µM (active)
Potency [4]: inactive
activity change, negative = inhibition [6]: 8.27% (inactive)
max response [6, 11]: 24.6%
max response [6, 12]: 34.2%
Potency [10]: inactive
Potency [7]: inactive
Potency [8]: 26.7 µM (active)
Potency [9]: inactive

N[C@H](CCC(=O)NCC(=O)O)C(=O)O
Potency [2]: > 46 µM (inactive)
Potency [3]: > 46 µM (inactive)
Potency [4]: inactive
Potency [5]: inactive
activity change, negative = inhibition [6]: -2.27% (inactive)
max response [6, 11]: 4.97%
max response [6, 12]: 3.09%
Potency [10]: inactive
Potency [7]: inactive
Potency [8]: inactive
Potency [9]: inactive
